# Screens: PubChem BioAssay, National Center for Advancing Translational Sciences (NCATS)
# An excerpt weighted towards active compounds, which were near 3.2% of everything screened.
# Tb PYK inh = qHTS of Trypanosoma Brucei Inhibitors; pyruvate kinase (Trypanosoma brucei), Q57TT1; TbPYK enzyme, Kinase-Glo Plus ATP luminescence, 45 min; Potency, µM (doses to about 76.8 µM), for inactives: at the top dose activity, negative = inhibition, usual class: inhibitors; 410,000 tested, 0.12% active; AID 624173, 2012; further: nearly all actives have a fitted effect of over 50% in size
#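 ADP (130 uM final) triggers the TbPYK reaction after compound addition; incubation is 45 min at room temperature. Kinase-Glo Plus is then added and luminescence imaged. Normalized data are fitted to concentration-effect curves.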
# RE007 growth inh = qHTS Assay for Inhibitors of the HIV-1 protein Vpr. S. pombe RE007 Vpr strain, BacTiter-Glo ATP luminescence, 24 h. Potency, µM (top dose mostly 92.2 µM), for inactives: at the top dose activity change, negative = less growth, actives largely listed as inhibitors. 360,000 tested, 0.21% active. AID 651644, 2012; active means well fitted falling curve with a large enough effect; inconclusive means small, poorly fitted or top-dose-only effect; inactive means no such curve, though single readings can be large or run the other way; further: nearly all actives have a fitted effect of over 50% in size
#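 Fission yeast strain RE007, carrying one chromosomally integrated HIV-1 vpr copy, was seeded at OD 0.01 in PMG+AL medium with 23 nL pinned compound. After 24 h at 30 °C and 99% humidity, viability was read by BacTiter-Glo luminescence.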
# Sm TGR block = qHTS Assay for the Inhibitors of Schistosoma Mansoni Peroxiredoxins; purified TGR, DTNB reduction, TNB absorbance 405 nm; Potency, µM (titrated, usually from 114 µM), for inactives: at the top dose activity change, negative = inhibition, hits mostly inhibitors; 360,000 tested, 3% active; further: nearly all actives have a fitted effect of over 60% in size
#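 First, TGR (20 nM dispensed) and NADPH were mixed with compound. Second, a 15 min room-temperature incubation followed. Third, further NADPH and then DTNB were added to start the reaction. Finally, TNB absorbance was monitored kinetically.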
# LmPK inh = qHTS Assay for Inhibitors of Leishmania Mexicana Pyruvate Kinase (LmPK); Q27686; purified LmPK, Kinase-Glo ATP luminescence, 1 h; Potency, µM (highest dose often 57.5 µM), without a hit: top-dose activity change, negative = inhibition, actives largely listed as inhibitors; 290,000 tested, 0.37% active
# Target sequence (Q27686 whole entry, looked up): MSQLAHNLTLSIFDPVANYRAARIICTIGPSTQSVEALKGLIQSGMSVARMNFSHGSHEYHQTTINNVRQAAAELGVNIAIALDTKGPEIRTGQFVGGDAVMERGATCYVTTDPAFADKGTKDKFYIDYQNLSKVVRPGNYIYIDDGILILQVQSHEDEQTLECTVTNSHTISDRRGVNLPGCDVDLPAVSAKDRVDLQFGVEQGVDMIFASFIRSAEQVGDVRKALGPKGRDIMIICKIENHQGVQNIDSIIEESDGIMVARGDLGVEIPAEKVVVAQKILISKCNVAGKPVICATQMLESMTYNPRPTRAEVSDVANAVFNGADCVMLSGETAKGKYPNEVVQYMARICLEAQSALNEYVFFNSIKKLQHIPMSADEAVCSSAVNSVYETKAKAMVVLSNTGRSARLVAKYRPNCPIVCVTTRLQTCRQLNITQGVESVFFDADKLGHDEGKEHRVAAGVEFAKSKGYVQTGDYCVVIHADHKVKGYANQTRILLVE
#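 Screened at intermediate enzyme activity to detect both inhibitors and activators: LmPK at 0.1 nM, with a 0.5 nM enzyme column as activation reference. PEP 0.5 mM, ADP 0.1 mM; ATP detected by luminescence after 1 h.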
# AMA1-RON2 inh = qHTS for Inhibitors of AMA1-RON; Towards Development of Antimalarial Drug Lead: Primary Screen; Plasmodium falciparum AMA1 (3D7) - RON2 peptide interaction; AlphaScreen AMA1-biotinylated RON2 peptide binding; Potency, µM (top dose mostly 58.2 µM), inactives show top-dose activity change, negative = inhibition, most hits filed as inhibitors; 360,000 tested, 0.2% active; AID 720542, 2013;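 further: 0% = vehicle wells and -100% = peptide control; nearly all actives have a fitted effect of over 45% in size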
#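 AMA1 (3D7) with his tag at 25 nM final met compounds first, then biotinylated RON2 peptide at 25 nM; detection used donor plus acceptor beads, 10 µg/mL apiece, read by AlphaScreen after 30 min at room temperature.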
# The depositor's hits bear a star; ? = inconclusive; . = no result given; [ ] = dose if it differs, or a comment. Unless noted, the call rests on the fitted dose curve; in most records, active means well fitted curve in the direction sought with a large enough effect; inconclusive means small, poorly fitted or top-dose-only effect, or another doubt; inactive means no such curve, though single readings can be large; an effect the other way counts as inactive or inconclusive. Unless noted, on the % scale 0 is the no-effect control and ±100 the full control effect; potency means the concentration at half of the fitted maximal effect.
SMILES,Tb PYK inh,RE007 growth inh,Sm TGR block,LmPK inh,AMA1-RON2 inh
Cn1cccc1/C=N/N1CCN(Cc2ccccc2)CC1,?,-2.8%,-29.0%,-2.1%,-16.7%
COc1ccc(-n2nc3cc(C)c(N)c(Br)c3n2)cc1,?,-0.1%,39.8µM*,?,-5.4%
O=C(CCNc1cccc(Cl)c1)c1cccs1,8.1%,?,5.62µM*,3.2%,13.7%
O=C1c2cccc3c([N+](=O)[O-])ccc(c23)C(=O)N1Cc1cccnc1,-6.4%,-8.8%,25.1µM*,4.9%,-8.7%
CCC(=O)OC1CCC2C3CCc4cc(O)ccc4C3CCC12C (stereo not drawn),0.0%,.,.,.,.
O=C1C(=Cc2ccccc2Cl)CCc2ccccc21,31.6µM*,0.8%[18.4 µM],.,.,43.3%
CCOC(=O)c1c(N2C(=O)C=CC2=O)sc(C)c1C,25.1µM*,12.6µM*,0.447µM*,?,-1.3%
O=C1C(Cl)=C(NCc2ccco2)C(=O)c2ccccc21,-8.0%,20µM*,.,.,-7.4%
CCc1cccc2c(-c3ccccc3)nc(SCC(=O)Nc3ccc(OC)cc3)nc12,-0.5%,.,-5.4%,.,.
CN(CC(=O)Nc1ccc(Cl)cc1F)S(=O)(=O)c1ccc2c(c1)n(C)c(=O)c(=O)n2C,1.3%,.,-7.0%,.,.
CC(C)(C)c1cnnn1-c1ccc(C=O)cc1,-2.0%,-14.7%,-4.8%,-2.4%,7.4%
CCOC(=O)NC(C(Cl)(Cl)Cl)S(=O)(=O)c1ccccc1 (stereo not drawn),12.4%,-0.3%,25.1µM*,-4.2%,8.2%
O=C(NCc1ccccc1)[C@@H]1CCCN1C(=O)[C@@H]1CCCN1C(=O)c1cccs1,-4.7%,2.6%,.,.,3.6%
CN(C)c1ccc(CNC(=O)C2(C)Cc3c(-c4ccc5c(c4)OCO5)ccnc3O2)cc1 (stereo not drawn),-5.5%,-10.0%,.,.,28.2µM*
CCOC(=O)C1=C(COC(=O)/C=C/c2ccc(C)o2)NC(=O)NC1C (stereo not drawn),-21.9%,-8.3%,22.4µM*,.,-5.2%
COc1ccc(NC(=O)C2CCCN(c3nnc(C)c4c(C)n(-c5ccccc5)nc34)C2)cc1Cl (stereo not drawn),-2.3%,.,-6.5%,.,.
CC(=O)c1ccc(NC(=O)NCCc2c[nH]c3ccccc23)cc1,-0.6%,.,-1.3%,.,.
O=C(CC1C(=O)NCCN1Cc1ccc(Cl)c(F)c1)NC1CCC1 (stereo not drawn),-6.8%,2.4%,39.8µM*,8.3%,12.7%
CCN(C(=O)COC(=O)/C=C/c1ccc(C)o1)c1c(N)n(Cc2ccccc2)c(=O)[nH]c1=O,?,-7.8%,17.8µM*,.,-9.0%
COC(=O)C1=C(C(=O)OC)[C@@H]2N(C)c3ccccc3[C@@]23C[C@@H](C(=O)OC)N(S(=O)(=O)c2ccc(C)cc2)C3=N1,.,.,.,-1.1%[11.5 µM],.
COc1cccc(CNC(=O)c2cc3c(=O)n(Cc4cccnc4)ccc3nc2C)c1,1.9%,.,2.3%,.,.
COc1ccccc1C(=O)Nc1ncc2c(n1)CC(c1ccco1)CC2=O (stereo not drawn),-19.3%,5.8%,20µM*,2.7%,-9.4%
COc1cc(NC(=O)c2ccc(NC(=O)N3CCSc4ncccc43)cc2)cc(OC)c1,3.4%[15.4 µM],.,-0.8%,.,.
Cc1ccc(-c2c(CN3CCN(c4cc(C)ccc4C)CC3)csc2C)cc1,-7.2%,.,-3.6%,.,.
Cc1cccc(N2CCN(C(=O)c3nn(C)c4c3CSc3ccccc3-4)CC2C)c1 (stereo not drawn),2.2%,.,0.4%,.,.
c1ccc(-c2nnc(CN3CCN(c4ccccn4)CC3)o2)cc1,-2.7%,.,-12.6%,.,.
C=CCOc1c(OC)cc(/C=N/Nc2cccc(C(=O)O)c2)c(Br)c1Br,-17.2%,.,56.2µM*,4.3%,-4.8%
O=C(CN1C(=O)COc2ccc(S(=O)(=O)N3CCOCC3)cc21)NCc1ccc(Cl)cc1,-0.1%,.,5.9%,.,.
